Screening data: PubChem BioAssay, National Center for Advancing Translational Sciences (NCATS)
Vif-A3F inh: Vif-A3F binding inhibition; HeLa A3F-eYFP + Vif (tagged APOBEC3F with the HIV-1 protein that degrades it), YFP fluorescence increase; Potency, µM (titrated, usually from 46.1 µM), for the others: top-dose activity, negative = active; 390,000 tested, 0.2% active; note: potency is the fitted concentration of half-maximal effect; % of control where 0% means no effect; nearly all actives have a fitted effect of over 65% in size
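HeLa cells stably expressing A3F-eYFP plus Vif, plated and incubated overnight at 37 deg C, then exposed to compounds overnight at 37 deg C. Blocked degradation read as raised yellow fluorescence (Ex 488/Em 500-530).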
Vif-APOBEC3G blk: blocks the Vif interaction with human APOBEC3G | Q9HC16 | HeLa A3G-eYFP + Vif (tagged APOBEC3G with the HIV-1 protein that degrades it), YFP fluorescence, overnight | Potency, µM (titrated, usually from 46.1 µM), for inactives: top-dose activity, negative = active, most hits filed as inhibitors | 410,000 tested, 0.076% active; note: potency is the fitted concentration of half-maximal effect; % is set by controls: 0 for no effect and ±100 for the full control effect; nearly all actives have a fitted effect of over 60% in size
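HeLa cells stably expressing Vif and C-terminally eYFP-tagged A3G, seeded overnight at 37 deg C, then exposed to compound by pintool overnight at 37 deg C. Rise in yellow fluorescence (Ex 488/Em 500-530, Acumen) marks blocked Vif-driven A3G degradation.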
GoLoco inh red: inhibitors of human Gai1-RGS12 GoLoco interaction (red fluorophore); 230,000 tested, 0.44% active; Potency, µM (highest dose often 61.6 µM), without a hit: top-dose activity, negative = inhibition, most hits filed as inhibitors; Gai1:RGS12 GoLoco peptide FP, rhodamine, 10 min; P63096; AID 880; active = well fitted inhibition curve with a large enough effect, not every such curve was filed as active; inactive = no such curve, though single readings can be large or run the other way; note: potency is the fitted concentration of half-maximal effect; % is set by controls: 0 for no effect and ±100 for the full control effect; nearly all actives have a fitted effect of over 30% in size
GCN5L2 inh: blocks human GCN5L2 histone acetyltransferase; GCN5L2 HAT assay, ThioGlo1 CoA-SH fluorescence; Potency, µM (top dose mostly 58.9 µM), without a hit: at the highest dose activity change, negative = inhibition, most hits filed as inhibitors; 390,000 tested, 0.21% active; AID 504327; note: potency is the fitted concentration of half-maximal effect; % is set by controls: 0 for no effect and ±100 for the full control effect
Target sequence (Q92830 whole entry, looked up): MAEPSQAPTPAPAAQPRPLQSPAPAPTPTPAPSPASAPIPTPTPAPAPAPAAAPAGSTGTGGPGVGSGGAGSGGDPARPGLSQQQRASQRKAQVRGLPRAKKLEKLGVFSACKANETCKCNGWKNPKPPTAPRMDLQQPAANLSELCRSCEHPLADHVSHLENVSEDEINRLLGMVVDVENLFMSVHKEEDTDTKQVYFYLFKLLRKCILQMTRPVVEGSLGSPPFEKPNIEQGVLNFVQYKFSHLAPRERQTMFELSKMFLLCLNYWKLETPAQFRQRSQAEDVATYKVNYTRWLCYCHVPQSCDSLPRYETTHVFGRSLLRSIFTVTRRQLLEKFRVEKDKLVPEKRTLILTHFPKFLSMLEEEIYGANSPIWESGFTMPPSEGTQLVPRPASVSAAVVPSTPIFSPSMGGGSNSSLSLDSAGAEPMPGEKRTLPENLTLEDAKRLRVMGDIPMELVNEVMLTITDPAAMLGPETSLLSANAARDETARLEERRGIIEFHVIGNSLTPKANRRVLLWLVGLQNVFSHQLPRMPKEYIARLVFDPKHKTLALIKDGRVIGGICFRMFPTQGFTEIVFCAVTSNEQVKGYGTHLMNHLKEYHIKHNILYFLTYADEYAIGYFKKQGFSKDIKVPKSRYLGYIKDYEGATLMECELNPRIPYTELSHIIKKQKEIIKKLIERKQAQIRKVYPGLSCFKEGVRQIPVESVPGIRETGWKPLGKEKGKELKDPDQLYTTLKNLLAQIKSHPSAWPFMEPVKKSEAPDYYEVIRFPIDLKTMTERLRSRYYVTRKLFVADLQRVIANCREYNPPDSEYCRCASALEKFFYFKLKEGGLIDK
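Preincubate 20nM GCN5L2 with compound 15 min, RT → add 50uM ThioGlo1 + 75uM H3(1-25) + 70uM acetyl-CoA → read fluorescence 0 and 20 min. Primary qHTS; fluorescent artifacts likely.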
PKM2 act: increases activity of human pyruvate kinase M2 | P14618 | purified PKM2, Kinase-Glo ATP luminescence, activation; response scale: 0% is enzyme alone, no compound | Potency, µM (top dose mostly 57.5 µM), for inactives: top-dose activation, actives largely listed as activators | 260,000 tested, 0.34% active | AID 1631; note: potency is the fitted concentration of half-maximal effect; % is set by controls: 0 for no effect and ±100 for the full control effect; nearly all actives have a fitted effect of over 55% in size
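Kinase-Glo luminescence reports ATP generated from ADP (0.1 mM) and PEP (0.5 mM) by purified hPK-M2 after 1 h at room temperature, pH 7.2 imidazole buffer; intermediate enzyme activity allows detecting inhibitors and activators.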
IL2 activator: IL-2 activation | activation, % (series mostly up to about 46 µM) | AID 652025 | IL-2 activation reporter assay, cell-based qHTS; stimulated with anti-CD3/CD4/CD28 beads; in transgenic mouse T cells | 360,000 tested, 0.065% active; in the data active = activation above about 50%; inconclusive = mostly about 30% to 49%; note: 0% is about no effect
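Quantitative HTS in unstimulated transgenic mouse T cells, with memory T cells as non-tolerant control and PMA/ionomycin as tolerance-bypass control. Compound pretreatment lasted 60 minutes before 18 h bead stimulation; EGFP/DsRed fluorescence read.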
* = called active by the depositor; ? = inconclusive; / = no result shown; ! = not confirmed by another sample; [ ] = dose if it differs, or a comment. Shown are actives, neighbours in structure and some others; about 0.77% of the full set was active somewhere. Unless noted, calls come from the whole dose curve; as a rule, active = well fitted curve in the direction sought with a large enough effect; inconclusive = small, poorly fitted or top-dose-only effect, or another doubt; inactive = no such curve, though single readings can be large; an effect the other way counts as inactive or inconclusive.

SMILES | Vif-A3F inh | Vif-APOBEC3G blk | GoLoco inh red | GCN5L2 inh | PKM2 act | IL2 activator
Cc1cccc(N2CCN(C(=O)c3ccc4c(c3)NC(=O)C(CSCc3cccc(F)c3)N4)CC2C)c1 (centres undefined) | ? | ? | / | 14.1µM* | / | -0.8
N#CC(C#N)=C1C=C2C=C(N3CCCCCC3)CCC2CC1 (centres undefined) | ? | 9.9% | -115.2% | -7.9% | -0.7% | 1.7
O=C(NCc1ccc2c(c1)OCO2)c1ccc(S(=O)(=O)N2CCCCC2)cc1 | -0.1% | -0.5% | 1.6% | -0.6% | 0.2% | -0.9
Fc1ccccc1Cn1nnc2c(NCCc3ccccn3)ncnc21 | 6.9% | 1.7% | 3.3% | -1.0% | 12.6µM* | -0.6
C=CCN1C(=O)c2cccc3c(N4CCCCC4)ccc(c23)C1=O | 7.08µM* | ? | 10.2% | 7.0% | -9.2% | 5.6
CNC(=O)c1cc2cc(OC)ccc2oc1=O | -15.3% | -3.9% | -5.9% | -4.5% | -2.1% | -1.4
CCOc1ccc(Cn2c3ccc(OC)cc3c3nc4ccccc4nc32)cc1 | 11.2µM* | ? | 1.5% | 0.1% | -3.8% | 0.1
CCCCC/C=C\C/C=C\CCCCCCCC(=O)O | / | / | -5.8% | ? | / | /
COc1cc(/C=C(/C#N)C(=O)Nc2ccccc2)ccc1OCc1ccc(C(=O)O)cc1 | -11.0% | -0.5% | 4.2% | -16.9% | -2.6% | -2.0
COc1ccc(/C=C2/SC(=S)N(CCCC(=O)Nc3ccc(O)cc3)C2=O)cc1OC | -21.3% | ? | / | -2.6% | 3.2% | 84.7*
COc1ccc2oc(=O)c(C(=O)C[n+]3cccc(C)c3)cc2c1 | -7.9% | -2.5% | 10µM* | 25.3% | 30.0% | 0.1
CC(C)C[C@@H](CC(=O)N[C@@H](CCCN)CC(=O)N[C@@H]1CCNC[C@H]1C(=O)N[C@H](CC(=O)N[C@@H](CCC(=O)O)CC(=O)O)Cc1c[nH]c2ccccc12)NC(=O)[C@@H]1CCCC[C@H]1N | / | / | 2.6% | / | / | /
Cc1cc(=O)oc2cc(OCC(=O)NC3CC(C)(C)NC(C)(C)C3)ccc12 | 4.4% | -1.9% | / | -5.2% | 0.1%[0.46 µM] | -1.6
Cc1ccc2c(c1)Sc1c(ccc3ccccc13)N2 | 22.4µM* | ? | -3.9% | -7.2% | -2.8% | 0.6
CCOc1ccc2nc(NC(=O)c3nc(SC(C)C)ncc3Cl)sc2c1 | 5.01µM* | 1.8% | / | -7.1% | / | /
COC1=C/C(=C/c2c(N)n3cc(C)sc3nc2=O)C=CC1=O | -0.1% | -15.8% | 5.4% | -1.1% | -0.9% | 0.5
Nc1nc(Nc2ccccc2)n[nH]1 | -2.1% | -6.1% | 3.9% | -3.4% | -10.3% | -1.2
COc1cc(/C=C2/SC(=S)N(CCC(=O)Nc3ccccc3)C2=O)cc(OC)c1OC | 11.2µM* | ? | / | -11.4% | / | 12.6
COc1cc2ccc(=O)oc2cc1O | -4.4% | 0.4% | 28.2µM*! | 31.6µM*! | / | 2.0
CNC(=O)c1[nH]nc2c1CCc1ccccc1-2 | ? | 0.1% | / | 16.3% | / | -5.7
O=C(c1ccc(N2C(=O)C3C4CC(C(Br)C4Br)C3C2=O)cc1)N1CCCCC1 (centres undefined) | -8.9% | 0.6% | / | 0.794µM* | -1.1% | 1.7
C(=C\c1c[nH]c2ccccc12)/c1nccc2ccccc12 | / | 8.91µM* | / | / | / | /
CC(C)(C)n1ncc2c(=O)n(Cc3ccc(F)c(F)c3F)cnc21 | / | -0.1% | / | / | / | /
COC(=O)c1ccc(N2CCN(C)CC2)c(NC(=O)COc2ccccc2Cl)c1 | 3.5% | -3.4% | / | 0.6% | / | -3.6
COCCN(CC(=O)NC1CCCCC1)C(=O)/C=C/C(=O)c1ccc(OC)cc1O | -0.6% | ? | 18.6% | 2.4% | -19.4% | 1.5
SMILES | Vif-A3F inh | Vif-APOBEC3G blk | GoLoco inh red | GCN5L2 inh | PKM2 act | IL2 activator
Nc1ccccc1N=Cc1ccc(-c2cccc(Cl)c2)o1 | ? | -15.9% | 41.1% | 19.6% | 28.2µM* | -0.2
CCOC(=O)c1ccc(N=c2ssnc2Cl)cc1 | ? | 4.3% | -19.8% | 12.6µM* | -15.7% | -0.9
CC1=Nc2ccc(C)cc2/C1=C/c1c(N)n2oc(C)cc2nc1=O | 11.2µM* | ? | 63.4% | -15.2% | -0.9% | 0.8
COCCn1c(C)nnc1SCC(=O)NNC(=O)c1ccc(Cl)cc1 | -8.6% | 4.5% | / | -4.7% | -7.6% | 2.0
CCc1nc2c(OCc3cccc(Cl)c3)cccn2c1N(C)C(C)=O | / | 3.4% | / | / | / | 54.6*
C=CCN1C(=O)/C(=C2/Sc3ccc(OC)cc3N2C)SC1=Nc1cccc(O)c1 | 11.2µM* | 11.2µM* | 52.7% | -8.1% | -1.7% | 12.6
Cn1c(=O)c2[nH]c(-c3ccccc3Cl)c(O)c2n(C)c1=O | ? | 0.3% | 2µM* | -0.3% | ? | 7.6
Cn1c(Cc2ccccc2)nnc1SCC(=O)N1CCN(c2ccccc2)CC1 | 1.9% | 0.9% | 1.9% | 1.9% | 12.6µM* | -3.3
c1ccc2c(c1)oc1c(NCc3ccc4c(c3)OCO4)ncnc12 | -4.3% | -7.6% | 1.0% | 0.3% | -2.0% | -0.1
CSc1ccc(OC2(C)CCN(Cc3ccc(OC(C)C)cc3)C2)cc1 (centres undefined) | / | -1.9% | / | / | / | -0.9
O=[N+]([O-])c1ccccc1N=Nc1c(O)[nH]c2ccc(S(=O)(=O)O)cc12 | / | / | 4.0%[14.2 µM] | / | / | /
COc1ccc(Nc2nc3cc(C)ccc3cc2C#N)cc1 | 22.4µM* | ? | / | -1.2% | -3.5% | 21.6
Cc1ccc(-c2nc3c(c(=O)[nH]c(=O)n3Cc3ccccc3)n2Cc2ccccc2)o1 | ? | -3.3% | 34.2% | -19.9% | 17.8µM* | 0.6
N=C1/C(=C\c2coc3ccc(O)cc3c2=O)C(=O)N=C2SC=CN12 | -23.7% | -12.1% | 130.1% | -7.0% | 28.2µM* | 13.5
COc1ccc2cc1Oc1cc3c(cc1OC)CC[N+](C)(C)C3Cc1ccc(cc1)Oc1c(OC)c(OC)cc3c1C(C2)[N+](C)(C)CC3 (centres undefined) | / | / | / | 20µM* | / | /
O=C(c1nc2n(n1)C(c1ccc(Cl)cc1)C=C(c1ccccc1)N2)N1CCOCC1 (centres undefined) | 1.6% | -8.5% | -1.4% | 22.4µM* | 4.6% | -1.0
O=C(COC(=O)c1ccc(O)cc1)Nc1ccc(N2CCCCC2)cc1 | -0.4% | -0.5% | -17.9% | -5.0% | -2.3% | -0.8
Cc1ccc(CNC(=O)c2coc(=O)c3ccccc23)o1 | -24.7% | 0.0% | -19.0% | -0.9% | 12.6µM* | -0.1
